Data on eleven molecules can be found in ChEMBL document CHEMBL3988442, “University of Dundee, Small-Polar-MMV Screening Library” (2021).

Common to all, as to parameters: scale not given: direction of the effect not stated beside the values
Assay [1] has as its target Protein translocase subunit SecA (Escherichia coli (strain K12)) (UniProt P10408). As to the kind of experiment: Assay to Identify E. coli SecA ATPase Inhibitors. The format is functional. To be noted: 30 µM.
Assay [2] concerns the target T1, Ubiquitin-activating enzyme e1, putative (Leishmania donovani (strain BPK282A1)) (UniProt E9BSI1).
T1 sequence (whole entry): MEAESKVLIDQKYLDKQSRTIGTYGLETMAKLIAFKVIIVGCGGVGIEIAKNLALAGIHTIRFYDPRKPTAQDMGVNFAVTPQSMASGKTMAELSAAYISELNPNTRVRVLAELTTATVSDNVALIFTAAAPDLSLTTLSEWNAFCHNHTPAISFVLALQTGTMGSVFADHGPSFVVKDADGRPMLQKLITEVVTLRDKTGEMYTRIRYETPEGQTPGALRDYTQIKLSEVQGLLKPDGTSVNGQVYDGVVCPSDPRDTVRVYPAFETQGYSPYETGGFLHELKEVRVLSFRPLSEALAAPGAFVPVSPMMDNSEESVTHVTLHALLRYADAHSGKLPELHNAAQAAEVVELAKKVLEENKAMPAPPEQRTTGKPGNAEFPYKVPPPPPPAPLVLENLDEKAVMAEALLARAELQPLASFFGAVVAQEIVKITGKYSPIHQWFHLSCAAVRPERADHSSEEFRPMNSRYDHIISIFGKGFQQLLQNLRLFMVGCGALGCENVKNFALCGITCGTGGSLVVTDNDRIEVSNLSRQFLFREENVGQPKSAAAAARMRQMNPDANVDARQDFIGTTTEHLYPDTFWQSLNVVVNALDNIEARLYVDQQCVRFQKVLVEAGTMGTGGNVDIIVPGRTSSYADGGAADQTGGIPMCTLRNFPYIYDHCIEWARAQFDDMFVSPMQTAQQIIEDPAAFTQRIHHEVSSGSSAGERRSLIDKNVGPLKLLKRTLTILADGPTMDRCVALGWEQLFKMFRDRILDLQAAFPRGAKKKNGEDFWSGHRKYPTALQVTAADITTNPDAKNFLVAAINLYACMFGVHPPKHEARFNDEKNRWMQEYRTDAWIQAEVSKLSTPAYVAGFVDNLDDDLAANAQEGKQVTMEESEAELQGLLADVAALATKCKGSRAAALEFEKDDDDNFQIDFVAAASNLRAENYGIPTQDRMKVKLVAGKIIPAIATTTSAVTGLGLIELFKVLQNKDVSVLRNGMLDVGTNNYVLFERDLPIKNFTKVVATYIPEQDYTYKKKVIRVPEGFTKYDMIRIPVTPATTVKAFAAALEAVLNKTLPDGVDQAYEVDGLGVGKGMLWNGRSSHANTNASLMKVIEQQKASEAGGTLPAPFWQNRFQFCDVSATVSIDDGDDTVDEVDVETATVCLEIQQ
Kind of assay: Leishmania donovani Ubiquitin Activating Enzyme (LdE1). The format is functional. To be noted: 30 µM.

The target of assay [3] is AMP-activated protein kinase, AMPK (Homo sapiens) (UniProt P54646+O43741+P54619+Q9UGJ0+Q9Y478+Q13131+Q9UGI9). As to the kind of experiment: AMP-dependent Kinase enzyme assay. An in vitro enzyme assay that detects ADP turnover that is directly proportional to AMPK activity. This uses naive AMPK that is activated during the assay with MK-8722. To be noted: 30 µM. It is filed as functional.

Assay [4] has as its target Sialic acid-binding Ig-like lectin 9 (Homo sapiens) (UniProt Q9Y336). As to the kind of experiment: Hs-Siglec9 ALPHAscreen SOP 20170721. The note with it: 10 µM.
A further assay concerns Trypanosoma cruzi. As to the kind of experiment: Trypanosoma cruzi phosphomannomutase and mannose-1-phosphate guanylyltransferase assay. The format is functional. The note with it: 10 µM.
Assay [5] deals with T2, Arginase-2, mitochondrial (Homo sapiens) (UniProt P78540).
T2 sequence (whole entry): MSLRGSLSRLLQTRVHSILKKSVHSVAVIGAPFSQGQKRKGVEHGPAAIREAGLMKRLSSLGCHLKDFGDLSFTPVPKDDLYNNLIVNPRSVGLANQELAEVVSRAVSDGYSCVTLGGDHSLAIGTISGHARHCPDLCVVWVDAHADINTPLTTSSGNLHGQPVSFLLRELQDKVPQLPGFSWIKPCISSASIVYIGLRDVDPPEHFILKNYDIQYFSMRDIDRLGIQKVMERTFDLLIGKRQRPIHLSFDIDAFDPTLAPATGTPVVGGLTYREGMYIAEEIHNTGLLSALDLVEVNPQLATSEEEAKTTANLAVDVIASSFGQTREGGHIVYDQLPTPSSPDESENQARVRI
Kind of assay: in vitro enzyme assay to detect the production of urea directly proportional to the activity of Arginase II. Also: in the data most compounds retested in dose-response had high values. To be noted: 33.3 µM. It is filed as functional.

Assay [6] deals with T3, Proteasome subunit beta (Trypanosoma cruzi) (UniProt O96673).
T3 sequence (whole entry): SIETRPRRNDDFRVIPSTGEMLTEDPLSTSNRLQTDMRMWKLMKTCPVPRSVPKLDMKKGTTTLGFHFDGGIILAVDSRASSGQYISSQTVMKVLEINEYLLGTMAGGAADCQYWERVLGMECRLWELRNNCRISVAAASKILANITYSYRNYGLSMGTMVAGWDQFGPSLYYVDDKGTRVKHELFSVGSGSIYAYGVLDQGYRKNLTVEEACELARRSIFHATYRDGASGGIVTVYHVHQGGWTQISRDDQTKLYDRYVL
As to the kind of experiment: Trypanosoma cruzi proteasome chymotrypsin-like activity (TcProtChymo) assay. Also: in the data most compounds retested in dose-response had high values. It is filed as functional. The note with it: 9.37 µM.

The species named for the next assay is Homo sapiens. As to the kind of experiment: To identify inhibition of the IFN signalling (Jak-Stat) pathway via expression of an eGFP reporter gene under the control of an IFN-stimulated response element (ISRE) containing MxA promoter. It is filed as functional. To be noted: 30 µM.
The target of assay [7] is T4, Tyrosyl-tRNA synthetase, putative (Trypanosoma cruzi (strain CL Brener)) (UniProt Q4DSP6).
T4 sequence (whole entry): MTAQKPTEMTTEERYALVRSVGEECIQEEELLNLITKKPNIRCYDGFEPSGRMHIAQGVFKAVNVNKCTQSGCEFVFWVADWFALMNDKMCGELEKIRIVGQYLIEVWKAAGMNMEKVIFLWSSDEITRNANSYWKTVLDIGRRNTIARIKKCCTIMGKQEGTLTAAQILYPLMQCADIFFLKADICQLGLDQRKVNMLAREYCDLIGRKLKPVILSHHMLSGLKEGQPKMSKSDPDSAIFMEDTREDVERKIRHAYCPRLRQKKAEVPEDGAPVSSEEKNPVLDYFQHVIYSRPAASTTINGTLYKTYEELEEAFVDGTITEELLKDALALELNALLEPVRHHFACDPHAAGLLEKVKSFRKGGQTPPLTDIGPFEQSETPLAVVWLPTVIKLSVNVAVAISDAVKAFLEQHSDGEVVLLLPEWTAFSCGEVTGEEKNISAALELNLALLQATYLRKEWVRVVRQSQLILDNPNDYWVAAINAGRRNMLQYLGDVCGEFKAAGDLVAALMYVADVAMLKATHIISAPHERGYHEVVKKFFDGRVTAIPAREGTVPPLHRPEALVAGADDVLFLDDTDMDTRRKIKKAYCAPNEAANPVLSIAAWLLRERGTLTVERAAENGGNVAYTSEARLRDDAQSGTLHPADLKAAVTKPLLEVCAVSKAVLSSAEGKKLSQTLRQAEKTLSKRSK
As to the kind of experiment: Trypanosoma cruzi tyrosyl tRNA synthetase (TcYRS) _High Tyrosine SOP. Also: in the data most compounds retested in dose-response had high values. It is filed as functional. The note with it: 30 µM.

Assay [8] addresses T4, Tyrosyl-tRNA synthetase, putative (Trypanosoma cruzi (strain CL Brener)). As to the kind of experiment: Trypanosoma cruzi tyrosyl tRNA synthetase (TcYRS) SOP. It is filed as functional. To be noted: 30 µM.
The target of assay [9] is Chromo domain-containing protein 1 (Saccharomyces cerevisiae (strain ATCC 204508 / S288c) (Baker's yeast)) (UniProt P32657). As to the kind of experiment: ScCHD-1 Enzyme Inhibition Assay. Also: in the data most compounds retested in dose-response had high values. The note with it: 30 µM. The format is functional.
Chain of Chromo domain-containing protein 1 (Saccharomyces cerevisiae (strain ATCC 204508 / S288c) (Baker's yeast)) (P32657 whole entry, the tested form may be a part): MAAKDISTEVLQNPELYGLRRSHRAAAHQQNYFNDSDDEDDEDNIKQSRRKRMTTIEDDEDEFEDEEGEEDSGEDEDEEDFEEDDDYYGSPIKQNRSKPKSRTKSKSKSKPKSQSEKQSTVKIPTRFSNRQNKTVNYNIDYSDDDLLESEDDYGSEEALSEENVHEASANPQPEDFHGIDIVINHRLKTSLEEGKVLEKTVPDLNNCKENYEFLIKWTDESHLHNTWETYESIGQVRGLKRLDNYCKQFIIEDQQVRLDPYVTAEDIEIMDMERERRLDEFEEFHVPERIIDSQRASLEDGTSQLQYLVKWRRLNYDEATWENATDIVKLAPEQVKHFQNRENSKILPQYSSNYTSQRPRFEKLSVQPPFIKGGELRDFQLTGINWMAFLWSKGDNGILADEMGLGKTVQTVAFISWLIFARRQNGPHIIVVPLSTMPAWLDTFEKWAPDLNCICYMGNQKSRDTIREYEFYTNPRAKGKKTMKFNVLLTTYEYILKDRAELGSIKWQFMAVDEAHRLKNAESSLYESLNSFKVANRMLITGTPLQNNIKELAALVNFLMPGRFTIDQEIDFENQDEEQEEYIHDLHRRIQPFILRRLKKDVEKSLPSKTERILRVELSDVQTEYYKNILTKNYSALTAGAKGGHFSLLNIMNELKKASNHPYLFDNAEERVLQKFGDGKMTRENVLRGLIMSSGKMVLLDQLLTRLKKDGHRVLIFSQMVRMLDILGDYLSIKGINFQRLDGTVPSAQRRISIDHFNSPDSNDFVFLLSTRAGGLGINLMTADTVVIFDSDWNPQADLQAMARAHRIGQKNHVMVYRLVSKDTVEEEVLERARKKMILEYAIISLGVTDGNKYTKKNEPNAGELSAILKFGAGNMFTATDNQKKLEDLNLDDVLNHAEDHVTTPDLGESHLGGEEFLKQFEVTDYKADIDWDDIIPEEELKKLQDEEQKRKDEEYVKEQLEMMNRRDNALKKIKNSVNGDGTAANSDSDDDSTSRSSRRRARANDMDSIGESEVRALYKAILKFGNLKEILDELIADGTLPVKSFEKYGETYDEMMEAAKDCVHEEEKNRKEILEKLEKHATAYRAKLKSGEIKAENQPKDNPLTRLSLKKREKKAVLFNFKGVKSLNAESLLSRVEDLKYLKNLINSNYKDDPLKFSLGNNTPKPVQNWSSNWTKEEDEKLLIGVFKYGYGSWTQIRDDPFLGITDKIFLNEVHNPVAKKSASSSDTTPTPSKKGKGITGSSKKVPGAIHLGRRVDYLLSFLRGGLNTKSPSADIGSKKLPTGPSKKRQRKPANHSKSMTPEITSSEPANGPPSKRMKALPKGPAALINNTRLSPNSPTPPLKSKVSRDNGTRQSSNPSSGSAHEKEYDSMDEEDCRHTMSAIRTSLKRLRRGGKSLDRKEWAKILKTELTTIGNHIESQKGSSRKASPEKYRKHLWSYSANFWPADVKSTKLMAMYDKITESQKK

For some of these results: Potency and affinity values are given separately.

Chain of Protein translocase subunit SecA (Escherichia coli (strain K12)) (P10408 whole entry): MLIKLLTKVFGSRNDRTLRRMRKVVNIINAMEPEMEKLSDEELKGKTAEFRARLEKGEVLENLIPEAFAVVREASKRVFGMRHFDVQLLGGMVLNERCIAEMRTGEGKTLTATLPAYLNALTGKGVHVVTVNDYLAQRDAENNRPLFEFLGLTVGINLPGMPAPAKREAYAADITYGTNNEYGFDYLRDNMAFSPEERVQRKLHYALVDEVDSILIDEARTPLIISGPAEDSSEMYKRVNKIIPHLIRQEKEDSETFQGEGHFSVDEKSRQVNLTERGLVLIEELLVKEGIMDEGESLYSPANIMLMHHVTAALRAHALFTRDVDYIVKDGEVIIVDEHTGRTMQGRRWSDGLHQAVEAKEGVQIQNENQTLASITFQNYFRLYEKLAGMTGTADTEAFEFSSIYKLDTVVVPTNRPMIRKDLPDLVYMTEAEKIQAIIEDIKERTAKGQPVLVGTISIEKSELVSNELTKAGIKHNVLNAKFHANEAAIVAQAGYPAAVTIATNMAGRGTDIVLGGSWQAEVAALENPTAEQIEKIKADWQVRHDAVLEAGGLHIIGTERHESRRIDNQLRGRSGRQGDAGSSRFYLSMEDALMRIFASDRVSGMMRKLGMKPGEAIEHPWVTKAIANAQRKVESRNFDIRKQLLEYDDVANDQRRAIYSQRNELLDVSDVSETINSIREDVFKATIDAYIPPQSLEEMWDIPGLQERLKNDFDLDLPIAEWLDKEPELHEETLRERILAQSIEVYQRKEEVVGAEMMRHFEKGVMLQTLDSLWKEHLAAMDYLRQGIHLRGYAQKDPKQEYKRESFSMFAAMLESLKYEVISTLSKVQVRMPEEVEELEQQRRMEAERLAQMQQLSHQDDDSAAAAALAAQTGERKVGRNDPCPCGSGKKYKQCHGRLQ
Chain of Sialic acid-binding Ig-like lectin 9 (Homo sapiens) (Q9Y336 whole entry): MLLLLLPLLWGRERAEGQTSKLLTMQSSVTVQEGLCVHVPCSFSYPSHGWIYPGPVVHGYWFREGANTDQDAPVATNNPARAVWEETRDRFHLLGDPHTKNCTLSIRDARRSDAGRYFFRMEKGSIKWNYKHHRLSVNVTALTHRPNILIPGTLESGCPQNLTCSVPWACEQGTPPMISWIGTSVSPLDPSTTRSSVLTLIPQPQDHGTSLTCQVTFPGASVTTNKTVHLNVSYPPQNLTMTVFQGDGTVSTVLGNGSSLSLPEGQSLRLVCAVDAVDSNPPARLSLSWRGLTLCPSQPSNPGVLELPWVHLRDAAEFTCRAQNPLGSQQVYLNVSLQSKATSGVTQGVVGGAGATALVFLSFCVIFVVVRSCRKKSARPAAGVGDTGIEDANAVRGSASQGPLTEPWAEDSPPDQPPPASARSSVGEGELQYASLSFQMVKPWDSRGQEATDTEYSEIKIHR

Take `CC(O)CN1CCN(Cc2nnc(C3CC3)o2)CC1` (stereo unspecified): the Percent Effect in assay [1] is -2.68%; in [2], 22.8%; in [3], -5.24%; in assay [4] it was -11.8%; with Trypanosoma cruzi, 6.7%; in [5], 4.56%. For the same molecule, the Percent Effect in assay [6] was 15%; in the assay listed under Homo sapiens it was -18.4%; in assay [7] it was 6.4%; in [8], 21.5%; in [9], -4.52%.
For `Cc1ccc(C(=O)N2CC[C@@H]3[C@H]2CCC(=O)N3c2ccccc2)o1`, the Percent Effect was -2.77% in assay [1]; 2.67% in [2]; 14% in [3]; -0.294% in [4]; 0.591% with Trypanosoma cruzi; 0.233% in assay [5]. The Percent Effect was -2.03% in assay [6]; 12.1% in the assay filed under Homo sapiens; 7.45% in [7]; 11.5% in [8]; 1.89% in assay [9].
Take `Cc1nnn2c1COCC(CNC(=O)c1ccc3[nH]ccc3c1)C2` (stereo unspecified): the Percent Effect in [1] is -2.29%; in [2] it was 13%; in [3], -0.0167%; in assay [4], 8.82%; with Trypanosoma cruzi, 9.73%; in assay [5], -46.9%. Also, the Percent Effect in assay [6] is 18.1%; in the assay filed under Homo sapiens it was 14.9%; in [7] it was 6.45%; in assay [8] it was 13.6%; in [9], -3.15%.
Regarding `CC(C)CN1C(=O)c2ccc(C(=O)NCCc3c[nH]cn3)cc2C1=O`, the Percent Effect in assay [1] was -1.59%; in assay [2] it was -1.33%; in assay [3], 14.6%; in [4] it was 3.62%; with Trypanosoma cruzi it was -7.07%; in assay [5], -9.68%. For the same molecule, the Percent Effect was 8.87% in assay [6]; -4.06% in the assay filed under Homo sapiens; 5.29% in [7]; 5.13% in assay [8]; -5.85% in assay [9].
As for `CN1CCN(C[C@@H]2OC[C@H]3CN(Cc4cccc(F)c4)CC[C@H]32)CC1`, the Percent Effect in assay [1] was 0.931%; in assay [2], 2.67%; in [3], 4.95%; in assay [4] it was 4.78%; with Trypanosoma cruzi, 2.9%; in assay [5], -53.9%. The Percent Effect in [6] is 7.01%; in the assay listed under Homo sapiens, -8.27%; in assay [7], 2.08%; in assay [8] it was 2.5%; in [9], -4.33%.
Turning to `CCn1ccnc1CN1CCN(CC(=O)NC(C)(C#N)C2CC2)CC1` (stereo unspecified), the Percent Effect in [1] was 1.69%; in assay [2], 15.8%; in [3] it was -1.29%; in assay [4], -1.29%; in the assay with Trypanosoma cruzi, -8.84%; in assay [5], -3.45%. The Percent Effect is 18.9% in assay [6]; 16.7% in the assay filed under Homo sapiens; 5.39% in assay [7]; 9.76% in assay [8]; -5.07% in assay [9].
`CS(=O)(=O)NCCC(=O)NC1CCc2nccn2C1` (stereo unspecified): the Percent Effect in [1] was 2.27%; in [2] it was 2.67%; in assay [3], -6.45%; in assay [4], 1.64%; with Trypanosoma cruzi, -7.5%; in assay [5], 2.08%. The Percent Effect was 19.7% in [6]; 11.5% in the assay listed under Homo sapiens; 4.92% in assay [7]; 11.1% in assay [8]; -5.26% in assay [9].
For `NC(=O)C1CCN(c2nc3nccc(-c4ccccc4)c3c(=O)[nH]2)CC1`, the Percent Effect was -4.01% in assay [1]; 2.74% in assay [2]; -6.46% in assay [3]; 3.02% in [4]; 6.75% in the assay on Trypanosoma cruzi; -7.19% in [5]. Also, the Percent Effect in assay [6] is 14.8%; in the assay listed under Homo sapiens, 5.49%; in [7] it was 1.04%; in [8] it was 6.17%; in assay [9], -5.09%.
As to `CCn1cnnc1CNC(=O)N1CCC(Cc2cccnc2)CC1`, the Percent Effect is -2.15% in assay [1]; -2.6% in assay [2]; -0.131% in assay [3]; 1.86% in assay [4]; -4.41% in the assay with Trypanosoma cruzi; 1.47% in [5]. In addition, the Percent Effect is 0.0808% in [6]; 7.54% in the assay listed under Homo sapiens; -1.91% in assay [7]; -4.71% in assay [8]; 8.62% in [9].
Regarding `Cc1ccccc1CS(=O)(=O)CC(=O)NCc1ccccc1F`, the Percent Effect was -3.68% in assay [1]; 7.89% in assay [2]; 11.2% in assay [3]; 7.68% in [4]; 0.292% with Trypanosoma cruzi; 3.55% in [5]. Also, the Percent Effect in assay [6] is 10.6%; in the assay filed under Homo sapiens, 31%; in assay [7], 4.25%; in [8], 13%; in assay [9], -2.75%.
For the molecule `Cc1ccc(C(C)NC(=O)Cc2c(C)nc3c(c2C)c(=O)[nH]n3C)o1` (stereo unspecified), the Percent Effect was -4.2% in assay [1]; 7.79% in assay [2]; 1.79% in assay [3]; 9.22% in assay [4]; 1.08% with Trypanosoma cruzi; -11% in assay [5]. In addition, the Percent Effect came out at 10.7% in [6]; 1.96% in the assay filed under Homo sapiens; 1.07% in assay [7]; 6.17% in assay [8]; 1.13% in assay [9].
